# Assay results as given in the supplement of paper PMC8975748.
# Counter-ions that a name gives are not always drawn.
# Test system: Saccharomyces cerevisiae BY4741 SeMeCo community
# Assay: z-score of subpopulation abundance vs DMSO median, subpopulation auxotrophic for L; higher = larger share of this subpopulation than in DMSO controls
# Settings: 10 µM; 24 h; SM minimal medium; subpopulation (auxotrophy): L
# Method: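 Fluorescent four-plasmid SeMeCo (self-establishing metabolically cooperating S. cerevisiae BY4741 community; plasmids pH-mRuby2, pL-mWasabi, pU-eCFP, pM-TagRFP657) was grown 24 h in minimal SM medium with each Selleck FDA-approved drug at 10 µM in 384-well plates. Cells were fixed and imaged by high-content confocal microscopy. For each auxotrophic subpopulation (and the prototroph), a z-score gives the deviation from the DMSO vehicle-control population median.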
row,Compound,z-score of subpopulation abundance
1,CC(Cc1ccc(O)c(O)c1)C(C)Cc1ccc(O)c(O)c1 (stereo not given) [Nordihydroguaiaretic acid (NDGA)],0.06
2,CC(C(=O)O)c1cccc(C(=O)c2ccccc2)c1 (stereo not given) [Ketoprofen],1.73
3,C#C[C@]1(OC(C)=O)CC[C@H]2[C@@H]3CCC4=C[C@@H](OC(C)=O)CC[C@@H]4[C@H]3CC[C@@]21C [Ethynodiol diacetate],-0.15
4,COc1ccc(NS(=O)(=O)c2ccc(N)cc2)nn1 [Sulfamethoxypyridazine],-0.07
5,N=C(N)NC(=N)N1CCOCC1 [Moroxydine HCl],-0.09
6,CCN(CC)CCNC(=O)c1cc(Cl)c(N)cc1OC [Metoclopramide HCl],-0.18
7,OCCN1CCN(CC/C=C2/c3ccccc3Sc3ccc(C(F)(F)F)cc32)CC1 [Flupenthixol dihydrochloride],1.34
8,C[N+](C)(C)CCO.[Cl-] [Choline Chloride],-0.08
9,C=CC[N+]1([C@H]2C[C@H]3[C@@H]4CC[C@H]5C[C@H](O)[C@@H](N6CCOCC6)C[C@]5(C)[C@H]4CC[C@]3(C)[C@H]2OC(C)=O)CCCC1 [Rocuronium Bromide],0.67
10,N=C(N)NC(=O)c1nc(Cl)c(N)nc1N [Amiloride HCl],1.94
11,CN[C@@H]1[C@@H](O)[C@@H](O[C@@H]2[C@@H](O)[C@H](O[C@H]3OC(CN)=CC[C@H]3N)[C@@H](N)C[C@H]2N)OC[C@]1(C)O [Sisomicin sulfate],1.01
12,CC[C@H](c1ccc(O)cc1)[C@@H](CC)c1ccc(O)cc1 [Hexestrol],-0.78
13,CCc1cccc2c3c([nH]c12)C(CC)(CC(=O)O)OCC3 (stereo not given) [Etodolac],-0.55
14,c1ccc2[nH]c(-c3cscn3)nc2c1 [Thiabendazole],-0.23
15,Cc1c(-c2ccc(O)cc2)n(Cc2ccc(OCCN3CCCCCC3)cc2)c2ccc(O)cc12 [Bazedoxifene HCl],-0.9
16,CN1CCOC(c2ccccc2)c2ccccc2C1 (stereo not given) [Nefopam HCl],-1.02
17,CN1CCC(=C2c3ccccc3CCc3sccc32)CC1 [Pizotifen Malate],0.36
18,COc1cccc(-c2c(C)n(Cc3c(F)cccc3C(F)(F)F)c(=O)n(C[C@H](NCCCC(=O)O)c3ccccc3)c2=O)c1F [Elagolix Sodium],-0.55
19,O=C(c1ccc(F)cc1)C1CCN(CCn2c(=O)[nH]c3ccccc3c2=O)CC1 [Ketanserin],-0.47
20,CCn1cc(C(=O)O)c(=O)c2cc(F)c(N3CCNCC3)cc21 [Norfloxacin],-0.15

row,Compound,z-score of subpopulation abundance
1,CCN1CCN(c2cc3c(cc2F)c(=O)c(C(=O)O)cn3C2CC2)CC1 [Enrofloxacin],-0.5
2,COc1cccc2c1C(=O)c1c(O)c3c(c(O)c1C2=O)CC(O)(C(=O)CO)CC3OC1CC(N)C(O)C(C)O1 (stereo not given) [Doxorubicin (Adriamycin) HCl],0.99
3,CC(C)[N+]1(C)[C@@H]2CC[C@H]1C[C@@H](OC(=O)C(CO)c1ccccc1)C2 (stereo not given in full) [Ipratropium Bromide],0.58
4,CC1(C)S[C@@H]2[C@H](NC(=O)[C@H](NC(=O)N3CCN(S(C)(=O)=O)C3=O)c3ccccc3)C(=O)N2[C@H]1C(=O)O [Mezlocillin Sodium],0.24
5,CC[N+](CC)(CC)CCOc1cccc(OCC[N+](CC)(CC)CC)c1OCC[N+](CC)(CC)CC [Gallamine Triethiodide],-0.79
6,CN1CCC(=C2c3ccccc3C=Cc3ccccc32)CC1 [Cyproheptadine hydrochloride],0.25
7,Cc1ncc([N+](=O)[O-])n1CCOC(=O)c1ccccc1 [Metronidazole Benzoate],-0.6
8,COC(=O)C1=C(C#N)NC(C)=C(C(=O)OC(C)C)C1c1cccc([N+](=O)[O-])c1 (stereo not given) [Nilvadipine],-0.93
9,CC(C)c1c(C(=O)Nc2ccccc2)c(-c2ccccc2)c(-c2ccc(F)cc2)n1CC[C@@H](O)C[C@@H](O)CC(=O)O [Atorvastatin],1.5
10,CC/C(=C(/CC)c1ccc(O)cc1)c1ccc(O)cc1 [Diethylstilbestrol],-0.38
11,OB1OCc2cc(F)ccc21 [Tavaborole (AN-2690)],0.22
12,CN1[C@@H](CC(=O)c2ccccc2)CCC[C@H]1C[C@H](O)c1ccccc1 [Lobeline hydrochloride],-0.58
13,CCCC1CC(C(=O)NC(C(C)Cl)C2OC(SC)C(O)C(O)C2O)N(C)C1 (stereo not given) [Clindamycin alcoholate],1.51
14,CC(C(=O)O)c1ccc(C(=O)c2cccs2)cc1 (stereo not given) [Suprofen],0.48
15,CC1CCc2c(N3CCC(O)CC3)c(F)cc3c(=O)c(C(=O)O)cn1c23 (stereo not given) [Nadifloxacin],0.77
16,COc1ccc([C@@H]2Sc3ccccc3N(CCN(C)C)C(=O)[C@@H]2OC(C)=O)cc1 [Diltiazem HCl],0.4
17,O=C(O)CCC(=O)Nc1ccc(S(=O)(=O)Nc2nccs2)cc1 [Succinylsulfathiazole],-0.22
18,Cc1ccc2c(Cl)cc(Cl)c(O)c2n1 [Chlorquinaldol],0.46
19,Cc1ncc([N+](=O)[O-])n1CCO [Metronidazole],0.11
20,C(=C\c1ccccc1)/CN1CCN(C(c2ccccc2)c2ccccc2)CC1 [Cinnarizine],0.22
